# PostGolgi ctrl = growth inhibition of yeast control strain, primary screen, counter-screen for post-Golgi transport modulator project. efflux-deficient yeast background strain, growth absorbance A615, 16 h. inhibition, % at 10 µM. 98,000 compounds, 5% hits
# Cav3 T inh = Cav3.2 calcium influx blockers – cell-based, Fluo-4 calcium fluorescence, FDSS, MLSMR library, primary screen. Cav3.2-expressing cells; stronger effect = lower value. B-score at 10 µM. AID 449739, 2010. 100,000 compounds, 4% hits. Voltage-dependent T-type calcium channel subunit alpha-1H (Homo sapiens), O95180;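 active = single-dose well whose peak fluorescence ratio is a statistical outlier from its plate by either plate-standardised score or position-corrected B-score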
# PostGolgi yeast = phenotypic screen on post-Golgi transport, primary screen; post-Golgi transport phenotypic cell assay; inhibition, % at 10 µM; 98,000 compounds, 0.9% hits; AID 739, 2007;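 note: yeast cells grown in 1536-well plates; yeast grown about 18 h at 30C before absorbance read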
# TNAP act mid DEA = human TNAP enzyme activators, primary screen, biochemical, luminescent, intermediate phosphate acceptor level. Alkaline phosphatase, tissue-nonspecific isozyme (Homo sapiens), P05186. purified TNAP, CDP-star luminescence, 100 mM DEA, 30 min; stronger effect = higher value; scale: 0 levamisole-inhibited, 1 vehicle-only enzyme. activation factor at 20 µM. 64,000 tested, under 10 active. AID 813, 2007;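 active = activation factor of at least 2 at 20 µM, relative to controls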
# DAT uptake mod = changed hDAT dopamine uptake under cocaine IC80, either direction, primary screen, cocaine antagonist project, cell-based, LLC-PK1 hDAT, [14C]-dopamine uptake, MLSMR; Sodium-dependent dopamine transporter (Homo sapiens), Q01959; LLC-PK1 hDAT cells, [14C]-dopamine uptake with cocaine IC80; actives deviate in either direction; B-score at 10 µM; 110,000 compounds, 1.3% hits;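 active = Z score or B-score, a plate-position-corrected score, falls beyond the plate's 99.7% confidence bounds, in either direction; inactive = both scores lie inside the 99.7% bounds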;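 note: scored against the spread of the other compound wells on the same plate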
# Smad3 FoxH1 inh = Smad3/FoxH1 peptide binding inhibitors, primary screen, biochemical, TR-FRET. Mothers against decapentaplegic homolog 3 (Homo sapiens), P84022. TR-FRET Smad3/Dy647-FoxH1 peptide binding, europium anti-His. inhibition, % at 25 µM. 88,000 compounds, 0.29% hits;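 active = compounds that reduce the energy-transfer binding signal between the protein and its labelled peptide by more than half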;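 note: 0% = Smad3 plus labelled peptide maximal FRET and 100% = peptide-only background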
# Starred values were filed as active, the others as inactive; . = no result shown. An excerpt weighted towards active compounds, which were near 8.7% of everything screened. Cut-off read from the data, not from the text of the source, unless noted: active = inhibition above about 30%; inactive = the rest.
SMILES,PostGolgi ctrl,Cav3 T inh,PostGolgi yeast,TNAP act mid DEA,DAT uptake mod,Smad3 FoxH1 inh
COC(=O)C(NC(=O)c1ccccc1C)(Nc1ncc(S(=O)(=O)c2ccc([N+](=O)[O-])cc2)s1)C(F)(F)F (configuration not stated),2,-7.8*,11,.,0.23,.
Cc1nc(N2CCCCC2)c2ccsc2n1,14,0.55,-1,.,-0.56,1
CCOc1ccc(S(=O)(=O)NCc2ccco2)c2ccccc12,20,-1.8,-7,0.8,-0.013,0
CCOC(=O)COc1ccc(S(=O)(=O)NCc2ccco2)cc1,2,0.093,2,0.9,-2.3,-5
CCOc1ccc(S(=O)(=O)NCCC(=O)NCc2ccco2)cc1,20,-0.2,7,.,0.73,.
O=C(Cn1nnc(-c2ccccc2F)n1)NCCc1ccccc1,3,-0.87,-6,0.9,-0.2,6
CN(Cc1ccccc1)c1nc2c(c(=O)[nH]c(=O)n2C)n1CCOc1ccccc1,29,-4.8*,-8,0.9,-0.54,4
C(=C\c1ccccc1)/CSc1nnc(-c2ccccn2)n1Cc1ccco1,45*,-5.5*,2,0.8,0.97,-2
COc1ccc(N(C)C(=O)c2cnc(N3CCN(c4ncccn4)CC3)c3ccccc23)cc1,8,.,-7,.,.,1
COc1ccc(C(=O)CSc2nnc(-c3cc4ccccc4cc3O)n2Cc2ccco2)cc1,56*,0.12,-14,1,-0.34,0
Cc1nc2ccc(NS(=O)(=O)c3c(C)c(C)cc(C)c3C)cc2s1,36*,-2,10,.,-0.63,5
O=C1OC(Oc2ccccc2)(c2ccccc2)c2ccccc21 (configuration not stated),32*,-2.5,2,.,-1.3,.
Cc1ccccc1C(=O)N1CCC(C(=O)Nc2cccc(F)c2)CC1,-6,0.073,3,1,-0.96,-10
CC1CCN(C(=O)C2CCN(C(=O)c3cc4sccc4n3Cc3ccc(F)cc3)CC2)CC1,29,-4.1*,2,1,1.3,15
O=C(Nc1ccc(Cl)cc1)C1=Cc2cc(Cl)ccc2OC1,19,0.58,-2,.,-0.0018,-5
O=C(Cn1nc(C(F)(F)F)c2c1CCCC2)Nc1ccc2c(c1)OCO2,11,-4.9*,-5,0.9,-1.6*,1
O=C(Cc1cccs1)N1CCCC(c2nc3c(nnn3Cc3cccc(Cl)c3)c(=O)[nH]2)C1 (configuration not stated),3,-1,1,1,2.3*,-7
CCOc1ccc(NC(=O)C23CC4CC(C2)CC(c2ccccc2)(C4)C3)cc1,14,-1.9*,7,.,0.1,.
CCn1c(=O)cc(SCC(=O)NCC2CCCO2)c2ccccc21 (configuration not stated),11,0.37,-2,0.9,-0.26,30
CCCCC(O)(C(NC=O)C(=O)OC)C(F)(F)F (configuration not stated),0,0.55,-2,0.9,-8.6*,2
O=C(CN(C(=O)CCC(=O)Nc1ccccn1)c1ccc2c(c1)OCCO2)NCCc1ccccc1,.,-1.4,.,0.9,2.2,0
COC(=O)c1cc(OC)c(OC)cc1NC(=O)CN1CCOCC1,4,0.074,0,1,-0.54,1
Cc1ccc(-c2nnc(-c3cccc(NC(=O)c4cccs4)c3)o2)cc1,-1,0.37,9,.,-0.1,.
N#CC(c1ccccc1)c1ccc2c(C(F)(F)F)cc(C(F)(F)F)nc2n1 (configuration not stated),51*,0.77,5,.,-0.18,15
COc1ccc(CC(=O)Nc2nnc(C)s2)cc1,6,0.32,1,.,-0.34,3

# Screening results deposited in PubChem by several laboratories.
